The list is not random: actives were taken first. Their share in the collection is about 3.6%.
Pf apPOL block: Pf-apPOL DNA polymerase inhibition | Recombinant Pf-apPOL, molecular beacon fluorescence, 1.5 h | inhibition, % at 10 µM | 0.25% of 210,000 active | AID 1794808
mHTT-CaM PPI inh: mHTT-calmodulin interaction abrogation; P42858; AlphaScreen His-mHTT/GST-CaM binding, luminescence; inhibition, % at 15 µM; 3.6% of 190,000 active
Large screens that a line does not name were inactive. Cut-off read from the data, not from the text of the source: active = inhibition above about 50%; inactive = the rest.

COc1ccc2nsnc2c1	none (no result: mHTT-CaM PPI inh)
COC(=O)c1ccc2nc(NC(=O)c3nc4ccccc4s3)sc2c1	none
COC(=O)c1ccc(C(=O)NCCN2CCN(S(C)(=O)=O)CC2)cc1	none
N#C/C(=C\c1ccc(-c2cc(Cl)cc(Cl)c2)o1)c1nn(CCO)c(N)c1C#N	mHTT-CaM PPI inh 58
CC(/C=C1\SC(=O)N(c2ccc(O)cc2)C1=O)=C\c1ccccc1	mHTT-CaM PPI inh 60
COc1ccc(Br)cc1CN(C)C	none
COC(=O)c1ccc(Cl)cc1NC(=O)N1CCN(C)c2ccccc21	none
COCCn1cc2c3c(cccc31)CN(C(=O)c1ccc(C)c(F)c1)CC2	mHTT-CaM PPI inh 53
COc1ccc(-c2nc3ccc(C)cn3c2NC(=O)C2CCCCC2)cc1OC	none
O=C(Nc1ccc(NC(=O)c2cccc(F)c2)cc1)c1ccc(Br)cc1	none
Cc1cccc(-c2nc(C3CCN(C(=O)Cc4ccc(F)cc4)CC3)no2)c1	none
CCCC(=O)Nc1ccc2c(c1)OCCO2	none
COc1cc(/C=C2/C(=O)N(c3cccc(Cl)c3)N=C2C)cc(Br)c1O	mHTT-CaM PPI inh 78.0
CCOc1ccc(C(=O)Nc2cccc(C)n2)cc1OCC	none
CCOc1ccc(CNC(=O)c2cc(NC(C)=O)cc3nc(C)ccc23)cc1	none
N#CC1=C(N)C(C#N)(C#N)C(c2ccccc2)C2CCCC=C12 (stereo not drawn)	none
COc1ccccc1N(CC(=O)Nc1ccc(Br)c(C)c1)S(C)(=O)=O	mHTT-CaM PPI inh 69
O=C(C1CC1)N1CCCc2ccc(NS(=O)(=O)c3ccc([N+](=O)[O-])cc3)cc21	none
CCC(C(=O)Nc1c2c(nn1-c1ccc(C)cc1)CS(=O)(=O)C2)c1ccccc1 (stereo not drawn)	none
CCCC12CN3CC(C)(CN(C1)C3c1ccc(O)c(OC)c1)C2=O (stereo not drawn)	none
CCC(C)Nc1nc(-c2ccccc2O)nc2ccccc12 (stereo not drawn)	none
CC(Oc1ccccc1)C(=O)N1CCN(CC(=O)c2ccco2)CC1 (stereo not drawn)	none
O=C(Oc1ccc2c(c1)OC(=Cc1ccco1)C2=O)c1cccs1	mHTT-CaM PPI inh 58
COc1ccc(Br)cc1[C@H]1[C@@H]2C=CCC[C@@]2(C)C(=O)N1Cc1ccccc1	mHTT-CaM PPI inh 90
COc1ccc(C(=O)N2CCC(n3c(-c4ccco4)nc4cccnc43)C2)cc1OC (stereo not drawn)	none
COc1ccc(-c2[nH]nc3c2C2(C(C#N)=C(N)O3)c3ccccc3-c3ccccc32)cc1	mHTT-CaM PPI inh 79
COc1ccc(S(=O)(=O)N2CCCC(C)(C(=O)NCc3ccccc3C)C2)cc1 (stereo not drawn)	none
Cc1ccccc1C(=O)N1CCCN(C2CCN(Cc3ccc(F)cc3)C2=O)CC1 (stereo not drawn)	mHTT-CaM PPI inh 56.7
Cc1sc2nc(C)n(Cc3csc(-c4ccc(Cl)cc4)n3)c(=O)c2c1C	none
CC1=NN(c2ccccc2)C(=O)/C1=C/c1ccc(N(C)C)c(Br)c1	mHTT-CaM PPI inh 65.0
O=C1C(Nc2ccc(Br)cc2)=C(N2CCCCC2)C(=O)c2ccccc21	mHTT-CaM PPI inh 95.4
Cc1ccc(S(=O)(=O)Nc2cc(S(=O)(=O)O)c(N)c3c2C(=O)c2ccccc2C3=O)cc1	mHTT-CaM PPI inh 79.0
O=C(NCC1CCCO1)C1CCN(c2cncnc2N2CCCC2)CC1 (stereo not drawn)	none
CCCCC[C@H](C)N1C[C@H](COCc2ccccc2)Oc2cc(N3CCC[C@@H]3COC)ccc2S1(=O)=O	none
Cc1c(C2CCN(C(=O)c3ccc4ccccc4n3)CC2)noc1N	none
Cc1cc(C)n(-c2ccc(C(=O)Nc3ccc(O)cc3)cn2)n1	none
Cc1cc2c(N3CCC(C(=O)Nc4ccc(Cl)cc4)CC3)nccc2s1	none
Cc1noc(C2(NC(=O)C3COc4ccccc4O3)CCCCC2)n1 (stereo not drawn)	none
CS(=O)(=O)c1ccc(-c2nnc(SCC(=O)O)o2)cc1	none
CC1CCN(C(=O)CSc2cn(Cc3ccccc3Cl)c3ccccc23)CC1	mHTT-CaM PPI inh 58
Cc1noc(C2CN(C(=O)c3ccccc3Cl)CC23CCOCC3)n1 (stereo not drawn)	none
COc1ccc(NC(=O)c2noc3c2CC(C)CC3)cc1OC (stereo not drawn)	none
COc1ccc(Cl)cc1NC(=O)C1CCN(c2nccc(C)n2)CC1	none
N#Cc1cccc(-c2cn3c(n2)N(C(=O)COc2ccccc2)CCC3)c1	mHTT-CaM PPI inh 55.1
COc1cc(/C=C2/C(=O)ON=C2C)ccc1OCc1ccc(C)cc1	mHTT-CaM PPI inh 70.0
Cc1ccnc(N2CCCC(C(=O)NCCCN3CCN(C)CC3)C2)n1 (stereo not drawn)	none
CCCC(C)C(=O)Nc1ccc(Br)cc1 (stereo not drawn)	none
CN(C)c1cccc(C(=O)Nc2ccc3ncnc(N4CCCC4)c3c2)c1	mHTT-CaM PPI inh 76
Cc1ccccc1Cc1nc2c(c(=O)[nH]1)CN(C(=O)Nc1cccc(C)c1C)CC2	none
O=C(CN(C1CCCCC1)S(=O)(=O)c1ccccc1)N1CCCCCC1	none
CC(=O)C1=C(C)NC(SCC(=O)c2ccc(Cl)cc2)=C(C#N)C1c1sccc1C (stereo not drawn)	none
COc1ccc(NC(=O)C2CCc3sc(C(=O)N4CCCC4)cc3C2)cc1OC (stereo not drawn)	none
O=C(Cc1ccccc1F)N1CCCn2nc(-c3ccc(Cl)cc3)cc2C1	none
COc1cc(OC)c(C2SCCN2S(=O)(=O)c2ccc(Cl)cc2)cc1OC (stereo not drawn)	none
Cc1ccc(F)cc1NC(=O)CSc1cccc2cccnc12	none
OCCCNc1nc(-c2ccccc2Cl)c2cc(Br)ccc2n1	mHTT-CaM PPI inh 51.0
O=C(Nc1nnc(-c2ccc(F)cc2)o1)c1ccc(S(=O)(=O)N2CCCc3ccccc32)cc1	none
O=C(C1CCCO1)N1CCC(OCc2nc(-c3ccccc3)no2)CC1 (stereo not drawn)	none
CC1(C)OCC2(CO1)CN(C(=O)C=Cc1ccc3c(c1)OCO3)C2	none
Cc1ccccc1C1CCCN1C(=O)Cc1ccc(Cl)cc1 (stereo not drawn)	mHTT-CaM PPI inh 58.0
CSc1ccc(CNC(=O)C2CCN(c3cncnc3N3CCCCC3)CC2)cc1	none
Cc1ccc(C2=N/C(=C\c3cccc(Br)c3)C(=O)O2)cc1[N+](=O)[O-]	mHTT-CaM PPI inh 51
CC(C)N1CC=C2C(C#N)=C(N)C(C#N)(C#N)C(c3ccccc3Cl)C2C1 (stereo not drawn)	none
CC1C(=O)N(Cc2cn(CCC3OCCO3)nn2)CCS(=O)(=O)N1Cc1ccc(-c2ccc(Cl)c(Cl)c2)cc1 (stereo not drawn)	mHTT-CaM PPI inh 96
CCOc1ccc(C(=O)N2CCC(c3nc(C(=O)N(C)C)c(C)o3)CC2)cc1	none
CCOC(CCn1c(SCC(=O)Nc2ccccc2Cl)nc2ccccc2c1=O)OCC	none
COc1ccc(Br)cc1/C=C(\C#N)c1nn(CCO)c(N)c1C#N	none
Cc1ccc2c(Nc3ccc(C)c(F)c3)c(-c3nc(C)no3)cnc2n1	none
N#CC1=C(N)Oc2n[nH]c(-c3ccccc3)c2C12C(=O)Nc1ccccc12 (stereo not drawn)	none
O=C(c1ccco1)N1CCCC(c2ccnc(-c3ccccc3)n2)C1 (stereo not drawn)	mHTT-CaM PPI inh 61.1
Cc1ccc(CN2CCC3(CC2)N=C(c2ccccc2)C(=O)N3)cc1	mHTT-CaM PPI inh 54
Cc1ccc(Nc2cc(C)c(O)c(C)c2)cc1	mHTT-CaM PPI inh 84
O=C(CN1CCC2(CC1)N=C(c1ccccc1)C(=O)N2)Nc1ccc(F)c(F)c1	none
C#CCSc1ccccc1C(=O)O	none
O=C(Nc1ccc(Nc2ccccc2)cc1)c1ccc(Br)o1	mHTT-CaM PPI inh 61
